Source: the supplement of paper PMC10849652
The full data set covers some 7,900 targets. This sample favours those with a hit. About 0.6% of all pairs of compound and target were hits.

Assays:
Assay in all cases: log2 fold change, soluble protein after heating vs DMSO (PISA); higher = thermal stabilisation; K562 cells, 10 uM, 30 min; active = over 0.2 and 3.5 SD of the protein, either way, in both replicates (recomputed)
[1] = compound: CC[C@@H]1C(=O)N(C)c2cnc(Nc3ccc(C(=O)NC4CCN(C)CC4)cc3OC)nc2N1C1CCCC1
Procedure, shortened: (§1)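 K562 cells (2×10^6 cells/mL) were treated with 10 μM compound for 30 min, and aliquots were heated for 3 min over 48°C-58°C. Pooled aliquots were extracted in PBS with 0.5% NP-40 at 4°C, and the supernatant after 21,000xg for 90 min was measured by TMTpro 16plex LC-MS/MS with channel sums equalised. Reported thermal stability, relative to control samples and from duplicates, is a log2 fold change.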

volasertib = compound: CC[C@@H]1C(=O)N(C)c2cnc(Nc3ccc(C(=O)N[C@H]4CC[C@H](N5CCN(CC6CC6)CC5)CC4)cc3OC)nc2N1C(C)C [volasertib]
Procedure, shortened: as §1

[2] = compound: CC[C@H](C)N1C=C(C2=C(C=C(C=C21)C3=CN=C(C=C3)N4CCNCC4)C(=O)NCC5=C(C=C(NC5=O)C)C)C
Procedure, shortened: as §1

epoxomicin = compound: CC[C@H](C)[C@@H](C(=O)N[C@@H]([C@@H](C)O)C(=O)N[C@@H](CC(C)C)C(=O)[C@]1(CO1)C)NC(=O)[C@H]([C@@H](C)CC)N(C)C(=O)C [epoxomicin]
Procedure, shortened: as §1

[3] = compound: CCn1c(C(=O)N(C2CC2)C2CC2)cc2c3c(ncn3C)c(Nc3cc(C)n(C)n3)nc21
Procedure, shortened: as §1

[4] = compound: CCn1cc(-c2ccnc3[nH]c(-c4cccc(CN(C)C)c4)cc23)c(-c2ccc(NC(=O)N(C)C)cc2)n1
Procedure, shortened: as §1

[5] = compound: CN(C)CC(=O)Nc1ccc2[nH]c(=O)c3ccccc3c2c1
Procedure, shortened: as §1

rosiglitazone = compound: CN(CCOC1=CC=C(C=C1)C[C@H]2C(=O)NC(=O)S2)C3=CC=CC=N3 (racemic) [rosiglitazone]
Procedure, shortened: as §1

[6] = compound: CN1C2=C(C3=C1C(=O)N(N=C3)CC4=CC(=CC=C4)N)SC(=C2)S(=O)C
Procedure, shortened: as §1

[7] = compound: CN1CCC(CNc2ccc3ncc(-c4cccc(OC(F)(F)F)c4)n3n2)CC1
Procedure, shortened: as §1

Measured: log2 fold change

ICAM1 (UniProt P05362)
UniProt P05362, sequence (P05362 whole entry, looked up): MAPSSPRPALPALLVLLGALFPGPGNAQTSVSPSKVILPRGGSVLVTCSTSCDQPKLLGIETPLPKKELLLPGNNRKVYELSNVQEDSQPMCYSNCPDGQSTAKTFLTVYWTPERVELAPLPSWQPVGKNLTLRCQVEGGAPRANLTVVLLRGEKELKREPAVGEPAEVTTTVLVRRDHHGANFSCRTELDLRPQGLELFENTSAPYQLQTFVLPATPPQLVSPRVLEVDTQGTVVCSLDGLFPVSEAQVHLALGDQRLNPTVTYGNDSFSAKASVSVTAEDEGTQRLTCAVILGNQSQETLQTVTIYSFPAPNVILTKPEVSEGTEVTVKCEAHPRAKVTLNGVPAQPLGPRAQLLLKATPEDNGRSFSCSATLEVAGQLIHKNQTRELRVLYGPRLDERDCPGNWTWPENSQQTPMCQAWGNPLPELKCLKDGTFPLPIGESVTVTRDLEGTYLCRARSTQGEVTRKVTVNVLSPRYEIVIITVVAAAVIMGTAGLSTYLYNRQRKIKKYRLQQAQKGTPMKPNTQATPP
inactive: [1] 0.155 | volasertib 0.078 | [2] -0.028 | epoxomicin 0.008 | [3] -0.02 | [4] 0.012 | [5] -0.039 | rosiglitazone -0.002 | [6] -0.073
active: [7] 0.223

GHDC (UniProt Q8N2G8)
inactive: [1] -0.075 | volasertib -0.053 | [2] -0.063 | epoxomicin -0.021 | [3] 0.011 | [4] -0.024 | [5] 0.009 | rosiglitazone 0.008 | [6] -0.053 | [7] -0.041

HDHD2 (UniProt Q9H0R4)
UniProt Q9H0R4, sequence (Q9H0R4 whole entry, looked up): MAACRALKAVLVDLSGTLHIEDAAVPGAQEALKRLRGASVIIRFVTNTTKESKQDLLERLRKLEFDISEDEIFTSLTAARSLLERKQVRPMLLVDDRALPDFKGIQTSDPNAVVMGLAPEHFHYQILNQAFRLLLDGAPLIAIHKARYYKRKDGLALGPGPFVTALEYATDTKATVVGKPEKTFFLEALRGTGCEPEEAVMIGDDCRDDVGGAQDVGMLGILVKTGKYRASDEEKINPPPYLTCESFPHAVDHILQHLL
inactive: [1] 0.011 | volasertib 0.049 | [2] -0.007 | epoxomicin 0.073 | [3] -0.012 | [4] -0.063 | [5] 0.053 | rosiglitazone 0.017 | [6] -0.058 | [7] -0.096

HSPA8 (UniProt E9PK54)
inactive: [1] 0.041 | volasertib 0.213 | [2] -0.003 | epoxomicin -0.252 | [3] 0.03 | [4] 0.131 | [5] -0.06 | rosiglitazone 0.042 | [6] 0.11 | [7] 0.128

HEXB (UniProt P07686)
active: [1] -0.426 | volasertib -0.396 | [7] -0.563
inactive: [2] -0.013 | epoxomicin -0.006 | [3] 0.031 | [4] 0.019 | [5] 0 | rosiglitazone -0.008 | [6] -0.047

HTATIP2 isoform 3 (UniProt Q9BUP3)
inactive: [1] -0.029 | volasertib -0.168 | [2] 0.035 | epoxomicin 0.008 | [3] 0.02 | [4] -0.013 | [5] 0.009 | rosiglitazone -0.025 | [6] -0.016 | [7] -0.148

FBL (UniProt P22087)
UniProt P22087, sequence (P22087 whole entry, looked up): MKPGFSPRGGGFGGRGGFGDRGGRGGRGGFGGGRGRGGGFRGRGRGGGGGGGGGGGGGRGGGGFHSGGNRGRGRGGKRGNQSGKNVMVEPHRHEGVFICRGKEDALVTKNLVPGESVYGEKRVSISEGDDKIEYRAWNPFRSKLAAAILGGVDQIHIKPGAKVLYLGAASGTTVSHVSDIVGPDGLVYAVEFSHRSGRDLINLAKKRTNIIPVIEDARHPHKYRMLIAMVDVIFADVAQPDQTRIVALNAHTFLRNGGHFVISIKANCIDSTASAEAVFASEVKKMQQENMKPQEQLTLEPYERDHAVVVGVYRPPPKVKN
inactive: [1] 0.283 | volasertib 0.151 | [2] -0.034 | epoxomicin -0.396 | [3] -0.106 | [4] 0.184 | [5] -0.143 | rosiglitazone -0.144 | [6] 0.359 | [7] 0.34

HIKESHI (UniProt Q53FT3)
inactive: [1] -0.116 | volasertib -0.178 | [2] 0.022 | epoxomicin -0.013 | [3] -0.015 | [4] 0.001 | [5] 0.008 | rosiglitazone 0.035 | [6] -0.018 | [7] 0.077

GPX4 (UniProt P36969)
UniProt P36969, sequence (P36969 whole entry, looked up): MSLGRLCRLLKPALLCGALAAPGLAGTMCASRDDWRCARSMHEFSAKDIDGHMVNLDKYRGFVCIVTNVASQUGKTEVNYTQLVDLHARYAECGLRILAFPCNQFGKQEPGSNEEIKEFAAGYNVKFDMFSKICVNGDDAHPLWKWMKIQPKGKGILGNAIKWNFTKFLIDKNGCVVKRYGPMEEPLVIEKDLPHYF
inactive: [1] 0.019 | volasertib 0.016 | [2] 0.012 | epoxomicin 0.021 | [3] 0.001 | [4] -0.025 | [5] 0.009 | rosiglitazone -0.012 | [6] -0.061 | [7] 0.067

HECTD1 (UniProt Q9ULT8)
inactive: [1] 0.107 | volasertib -0.221 | [2] 0.063 | epoxomicin 0.012 | [3] -0.041 | [4] 0 | [5] 0.016 | rosiglitazone 0.056 | [6] 0.17 | [7] -0.054

FUCA2 (UniProt Q9BTY2)
active: [1] -1.11 | volasertib -1.04
inactive: [2] 0.001 | epoxomicin -0.024 | [3] 0.007 | [4] 0.003 | [5] -0.019 | rosiglitazone -0.023 | [6] -0.033 | [7] -0.029

HIC2 (UniProt Q96JB3)
inactive: [1] 0.028 | volasertib -0.19 | [2] 0.032 | epoxomicin -0.134 | [3] 0.126 | [4] 0.128 | [5] -0.035 | rosiglitazone -0.185 | [6] 0.164 | [7] -0.006

FHOD1 (UniProt Q9Y613)
inactive: [1] 0.127 | volasertib -0.055 | [2] 0.075 | epoxomicin -0.171 | [3] -0.148 | [4] 0.093 | [5] -0.048 | rosiglitazone 0.039 | [6] 0.372 | [7] -0.022

GNPAT (UniProt O15228)
UniProt O15228, sequence (O15228 whole entry, looked up): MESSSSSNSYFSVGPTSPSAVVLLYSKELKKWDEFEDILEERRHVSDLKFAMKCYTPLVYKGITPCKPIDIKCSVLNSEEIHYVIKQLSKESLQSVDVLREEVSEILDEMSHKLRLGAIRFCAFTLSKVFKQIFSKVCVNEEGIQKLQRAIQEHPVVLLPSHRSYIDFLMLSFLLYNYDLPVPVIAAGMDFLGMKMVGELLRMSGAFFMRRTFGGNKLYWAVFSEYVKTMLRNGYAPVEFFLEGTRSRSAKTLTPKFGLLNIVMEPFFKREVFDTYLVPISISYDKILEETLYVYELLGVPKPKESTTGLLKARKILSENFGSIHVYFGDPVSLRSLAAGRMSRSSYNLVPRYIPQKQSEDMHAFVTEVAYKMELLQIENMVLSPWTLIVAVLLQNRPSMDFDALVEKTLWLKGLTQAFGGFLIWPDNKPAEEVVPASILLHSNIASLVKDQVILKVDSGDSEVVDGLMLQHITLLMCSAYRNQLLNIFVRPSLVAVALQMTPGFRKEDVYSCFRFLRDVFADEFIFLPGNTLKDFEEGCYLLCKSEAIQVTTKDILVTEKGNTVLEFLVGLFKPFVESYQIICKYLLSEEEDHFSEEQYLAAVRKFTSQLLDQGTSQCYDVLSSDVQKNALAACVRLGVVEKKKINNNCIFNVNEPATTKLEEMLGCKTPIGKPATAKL
inactive: [1] -0.065 | volasertib -0.149 | [2] -0.02 | epoxomicin 0.04 | [3] 0.044 | [4] -0.066 | [5] -0.027 | rosiglitazone 0.066 | [6] -0.084
active: [7] -0.354

GUK1 isoform 2 (UniProt Q16774)
inactive: [1] -0.116 | volasertib 0.081 | [2] 0.097 | epoxomicin 0.12 | [3] -0.151 | [4] -0.167 | [5] 0.049 | rosiglitazone 0.158 | [6] 0 | [7] 0.071

GDPD1 (UniProt Q8N9F7)
inactive: [1] 0.069 | volasertib 0.049 | [2] -0.019 | epoxomicin 0.017 | [3] -0.015 | [4] -0.188 | [5] 0.004 | rosiglitazone 0.083 | [6] -0.132 | [7] 0.092

HBZ (UniProt P02008)
UniProt P02008, sequence (P02008 whole entry, looked up): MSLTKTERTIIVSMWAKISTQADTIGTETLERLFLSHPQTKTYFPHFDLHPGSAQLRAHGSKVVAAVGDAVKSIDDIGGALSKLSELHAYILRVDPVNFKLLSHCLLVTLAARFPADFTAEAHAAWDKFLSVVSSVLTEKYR
active: epoxomicin 0.288
inactive: [1] 0.03 | volasertib -0.065 | [2] -0.026 | [3] 0.061 | [4] -0.021 | [5] 0.019 | rosiglitazone -0.005 | [6] -0.012 | [7] 0.016

HAX1 (UniProt O00165)
active: volasertib -0.393 | [7] -0.584
inactive: [1] -0.087 | [2] -0.011 | epoxomicin -0.018 | [3] -0.031 | [4] 0.084 | [5] 0.05 | rosiglitazone 0.023 | [6] 0.012

GLRX3 (UniProt O76003)
inactive: [1] -0.164 | [2] 0.066 | epoxomicin 0.018 | [3] 0.027 | [4] -0.025 | [5] -0.011 | rosiglitazone 0.014 | [6] -0.03 | [7] -0.03
active: volasertib -0.331

GLYR1 (UniProt Q49A26)
inactive: [1] 0.099 | volasertib 0.054 | [2] 0.026 | epoxomicin -0.074 | [3] -0.047 | [4] 0.026 | [5] -0.038 | rosiglitazone -0.292 | [6] -0.019 | [7] 0.041

HS1BP3 (UniProt Q53T59)
active: volasertib -0.343
inactive: [1] -0.038 | [2] 0.073 | epoxomicin 0.056 | [3] -0.043 | [5] 0.012 | rosiglitazone 0.07 | [6] -0.041

GUSB (UniProt P08236)
UniProt P08236, sequence (P08236 whole entry, looked up): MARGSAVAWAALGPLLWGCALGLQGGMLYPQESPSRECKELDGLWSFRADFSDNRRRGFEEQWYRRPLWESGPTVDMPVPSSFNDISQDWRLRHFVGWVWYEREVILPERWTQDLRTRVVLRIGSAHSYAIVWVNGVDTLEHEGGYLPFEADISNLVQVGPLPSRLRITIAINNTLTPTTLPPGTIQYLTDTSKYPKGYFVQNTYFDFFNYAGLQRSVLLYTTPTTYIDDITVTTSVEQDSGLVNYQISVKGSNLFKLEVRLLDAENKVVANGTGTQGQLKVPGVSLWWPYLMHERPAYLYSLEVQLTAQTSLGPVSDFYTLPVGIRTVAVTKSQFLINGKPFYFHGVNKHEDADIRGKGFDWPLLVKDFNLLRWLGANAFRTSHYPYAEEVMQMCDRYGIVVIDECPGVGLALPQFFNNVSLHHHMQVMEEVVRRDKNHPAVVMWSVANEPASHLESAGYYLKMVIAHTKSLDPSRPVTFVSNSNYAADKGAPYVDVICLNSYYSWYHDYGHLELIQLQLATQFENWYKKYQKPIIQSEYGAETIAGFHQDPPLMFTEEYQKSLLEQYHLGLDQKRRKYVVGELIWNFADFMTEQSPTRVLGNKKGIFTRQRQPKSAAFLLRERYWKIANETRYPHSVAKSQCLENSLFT
inactive: [1] -0.104 | volasertib 0.067 | [2] 0.354 | epoxomicin -0.053 | [3] -0.151 | [4] -0.026 | [5] -0.001 | rosiglitazone -0.041 | [6] -0.028 | [7] 0.001

FBXO3 (UniProt Q9UK99)
UniProt Q9UK99, sequence (Q9UK99 whole entry, looked up): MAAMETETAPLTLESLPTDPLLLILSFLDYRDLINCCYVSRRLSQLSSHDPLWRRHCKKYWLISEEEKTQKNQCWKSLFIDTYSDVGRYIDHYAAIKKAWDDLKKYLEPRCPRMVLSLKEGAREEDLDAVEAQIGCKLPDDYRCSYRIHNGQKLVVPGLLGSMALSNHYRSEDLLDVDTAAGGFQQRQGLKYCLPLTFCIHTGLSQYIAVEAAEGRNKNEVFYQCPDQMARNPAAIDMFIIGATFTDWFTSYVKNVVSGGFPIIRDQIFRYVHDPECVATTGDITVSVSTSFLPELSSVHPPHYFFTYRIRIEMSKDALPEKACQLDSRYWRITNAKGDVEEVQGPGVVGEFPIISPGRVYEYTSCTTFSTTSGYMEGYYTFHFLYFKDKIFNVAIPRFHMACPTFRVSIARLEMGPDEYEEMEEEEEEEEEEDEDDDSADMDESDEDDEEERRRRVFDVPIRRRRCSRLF
inactive: [1] 0.041 | volasertib 0.042 | [2] 0.052 | epoxomicin 0.007 | [3] 0.001 | [4] -0.074 | [5] -0.03 | rosiglitazone 0.045 | [6] 0.023 | [7] -0.038

HDAC2 (UniProt Q92769)
inactive: [1] 0.024 | volasertib -0.051 | [2] 0.026 | epoxomicin -0.049 | [3] -0.049 | [4] -0.001 | [5] -0.003 | rosiglitazone 0 | [6] -0.041 | [7] 0.056

GABPA (UniProt Q06546)
active: volasertib -0.304
inactive: [1] -0.017 | [2] 0.079 | epoxomicin 0.007 | [3] -0.083 | [4] -0.07 | [5] 0.037 | rosiglitazone 0.076 | [6] -0.026 | [7] -0.174

HDAC6 (UniProt Q9UBN7)
UniProt Q9UBN7, sequence (Q9UBN7 whole entry, looked up): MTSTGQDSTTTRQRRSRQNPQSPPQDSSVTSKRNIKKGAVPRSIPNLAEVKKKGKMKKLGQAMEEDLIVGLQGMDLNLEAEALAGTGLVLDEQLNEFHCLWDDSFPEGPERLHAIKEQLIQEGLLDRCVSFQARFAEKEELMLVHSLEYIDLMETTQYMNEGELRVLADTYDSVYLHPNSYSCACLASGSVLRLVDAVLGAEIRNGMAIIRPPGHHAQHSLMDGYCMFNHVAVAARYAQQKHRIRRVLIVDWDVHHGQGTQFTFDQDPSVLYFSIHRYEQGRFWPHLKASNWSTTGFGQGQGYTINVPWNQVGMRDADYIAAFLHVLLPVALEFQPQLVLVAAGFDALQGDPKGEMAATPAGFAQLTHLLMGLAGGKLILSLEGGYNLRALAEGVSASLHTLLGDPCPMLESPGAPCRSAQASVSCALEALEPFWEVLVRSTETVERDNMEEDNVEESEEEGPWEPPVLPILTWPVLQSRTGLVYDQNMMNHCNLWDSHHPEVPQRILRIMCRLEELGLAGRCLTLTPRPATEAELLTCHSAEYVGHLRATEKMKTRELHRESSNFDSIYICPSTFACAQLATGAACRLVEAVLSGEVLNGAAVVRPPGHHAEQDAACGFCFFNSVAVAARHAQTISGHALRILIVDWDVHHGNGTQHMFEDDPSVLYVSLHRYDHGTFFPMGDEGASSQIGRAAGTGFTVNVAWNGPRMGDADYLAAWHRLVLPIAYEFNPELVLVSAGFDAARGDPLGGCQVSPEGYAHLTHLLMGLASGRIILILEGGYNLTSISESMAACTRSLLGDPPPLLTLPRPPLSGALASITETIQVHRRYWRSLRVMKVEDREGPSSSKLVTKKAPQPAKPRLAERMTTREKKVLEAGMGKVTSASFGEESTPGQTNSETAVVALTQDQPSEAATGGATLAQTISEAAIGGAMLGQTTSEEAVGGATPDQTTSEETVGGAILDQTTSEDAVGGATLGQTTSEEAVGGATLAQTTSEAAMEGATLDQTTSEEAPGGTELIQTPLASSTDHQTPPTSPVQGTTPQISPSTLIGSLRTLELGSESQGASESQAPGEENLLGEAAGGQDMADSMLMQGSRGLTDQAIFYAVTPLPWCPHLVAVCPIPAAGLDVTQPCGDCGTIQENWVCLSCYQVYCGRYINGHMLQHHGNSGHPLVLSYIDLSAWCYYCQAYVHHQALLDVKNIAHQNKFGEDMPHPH
inactive: [1] 0.013 | volasertib 0.005 | [2] 0.014 | epoxomicin -0.069 | [3] -0.074 | [4] -0.157 | [5] 0.068 | rosiglitazone -0.065 | [6] 0.058 | [7] -0.04

HEXA (UniProt P06865)
active: [1] -0.423 | volasertib -0.479 | [7] -0.63
inactive: [2] -0.028 | epoxomicin -0.012 | [3] 0.022 | [4] -0.002 | [5] -0.021 | rosiglitazone 0 | [6] -0.02

GDE1 (UniProt Q9NZC3)
UniProt Q9NZC3, sequence (Q9NZC3 whole entry, looked up): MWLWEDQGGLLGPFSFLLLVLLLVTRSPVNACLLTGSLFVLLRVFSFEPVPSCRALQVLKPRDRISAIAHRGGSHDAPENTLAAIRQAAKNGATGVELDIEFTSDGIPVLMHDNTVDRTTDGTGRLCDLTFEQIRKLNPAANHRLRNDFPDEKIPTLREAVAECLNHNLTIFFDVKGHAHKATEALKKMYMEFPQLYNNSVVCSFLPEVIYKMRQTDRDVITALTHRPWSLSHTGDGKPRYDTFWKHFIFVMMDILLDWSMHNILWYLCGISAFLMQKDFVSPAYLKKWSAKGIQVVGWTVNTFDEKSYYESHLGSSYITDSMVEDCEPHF
inactive: [1] 0.033 | volasertib 0.053 | [2] -0.092 | epoxomicin -0.046 | [3] 0.002 | [5] -0.049 | rosiglitazone -0.003 | [6] -0.016

GALNT4 (UniProt Q8N4A0)
inactive: [1] -0.062 | [2] -0.032 | epoxomicin -0.041 | [3] -0.032 | [4] -0.031 | [5] 0.007 | rosiglitazone 0.051 | [6] -0.007
active: volasertib -0.334 | [7] -0.367

FANCI (UniProt Q9NVI1)
active: [1] -0.277
inactive: volasertib -0.159 | [2] 0.127 | epoxomicin -0.077 | [3] -0.022 | [4] -0.093 | [5] 0.072 | rosiglitazone 0.066 | [6] -0.013 | [7] -0.188
